PubChem BioAssay (Tox21)
Results filed as inconclusive are left out. The source made the active and inactive calls. Unless noted, calls follow the shape of the full dose curve.

Columns and labels:
[1] = Nuclear factor erythroid 2-related factor 2/antioxidant responsive element (Nrf2/ARE) small molecule agonists: luciferase reporter gene qHTS assay in human keratinocytes (AID 1919969); also: nearly all actives have a fitted effect of over 35% in size
[2] = molecular target: Gonadotropin-releasing hormone receptor (Homo sapiens) (UniProt P30968); experiment: Human gonadotropin-releasing hormone receptor (GnRHR) small molecule agonists, calcium flux assay in GnRHR-HEK293 cells (AID 1920063); also: nearly all actives have a fitted effect of over 35% in size
In short: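 GnRHR-HEK293, 1500 cells/well, 18 h 37 C/5% CO2; Ca dye 1 h 37 C; cpd pinned (DMSO), agonist mode; kinetic FL 480/540, 3 min, 1 s reads; 15 conc, n=3.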

[3] = molecular target: KiSS-1 receptor (Homo sapiens) (UniProt Q969F8); experiment: Human kisspeptin (KISS1R) small molecule agonists, calcium flux assay in KISS1R-HEK293 cells (AID 1920064; active = well fitted activation curve with a large enough effect in the repeat runs)
In short: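 Stable human KISS1R HEK293 line; 18 h plating, 37 C/5% CO2; calcium dye 1 h 37 C; compound pin transfer; kinetic fluorescence Ex/Em 480/540, 3 min.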

[4] = G protein-coupled receptor (GPCR) small molecule agonists, calcium flux assay: HEK293 wild type cell line counter screen (AID 1920065)
In short: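 Kinetic fluorescence at Ex/Em 480/540, recorded every second over 3 min, served as the read-out after compound addition. Each compound was tested at 15 concentrations in triplicate on cells pre-loaded with calcium dye for 1 h.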

[5] = p53 small molecule agonists, cell-based qHTS assay with human liver microsomes (AID 1963577)
In short: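 Cells carrying a p53-responsive bla reporter were rested 5 h (37 C, 5% CO2) before compound transfer. Human liver microsomes plus NADPH, 0.5 mg/mL final apiece, supplied metabolism during the 16 h 37 C exposure.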

[6] = p53 small molecule agonists, cell-based qHTS assay with rat liver microsomes (AID 1963578)
In short: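 Fluorescence from a beta-lactamase reporter under a p53 response element was measured after cells had been incubated 16 h at 37 C with test compound and rat liver microsomes plus NADPH (0.5 mg/mL final each).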

[7] = p53 small molecule agonists, cell-based qHTS assay with human liver microsomes: qHTS cell viability counter screen (AID 1963579); also: nearly all actives have a fitted effect of over 45% in size
In short: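 Seed p53RE-bla cells at 4,000 per well; incubate 5 h at 37 C; add compound, human liver microsomes and NADPH; incubate 16 h at 37 C; add CellTiter-Glo; after 30 min at room temperature, read luminescence.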

[8] = p53 small molecule agonists, cell-based qHTS assay with rat liver microsomes: qHTS cell viability counter screen (AID 1963580); also: nearly all actives have a fitted effect of over 45% in size
In short: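 p53RE-bla HCT-116 cells were exposed 16 h at 37 C to compounds with rat liver microsomes (0.5 mg/mL) and NADPH (0.5 mg/mL). Viability was measured in the same wells as ATP content by CellTiter-Glo luminescence.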

[9] = p53 small molecule agonists, cell-based qHTS assay: qHTS cell viability counter screen (AID 1963581); also: nearly all actives have a fitted effect of over 45% in size
In short: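 HCT-116 p53RE-bla cells, 4,000/well, plated 5 h before compound pin transfer; 16 h at 37 C; bla substrate 2 h RT; then CellTiter-Glo, 30 min RT, luminescence.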

[10] = p53 small molecule agonists, cell-based qHTS assay (AID 1963582; active = well fitted activation curve with a large enough effect in the signal ratio in the repeat runs, not every such curve was filed as active; the % refers to the signal ratio)
In short: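 Reporter line: p53RE-bla. Pre-incubation 5 h, 37 C, 5% CO2; compound (DMSO, pin tool) 16 h, 37 C; B/G FRET substrate 2 h RT; fluorescence intensity read.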

[11] = molecular target: 5-hydroxytryptamine receptor 2A (Homo sapiens) (UniProt P28223); experiment: 5-hydroxytryptamine receptor 2A (HTR2A) small molecule agonists, cell-based qHTS assay (AID 1963587); also: nearly all actives have a fitted effect of over 30% in size
In short: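 CHO cells stably expressing human HTR2A, plated 18 h, loaded with calcium dye 1 h at 37 C. Agonist mode: compounds added and intracellular calcium fluorescence recorded kinetically for 2 min at 1 sec intervals.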

[12] = cAMP Responsive Elements (CRE) small molecule agonists, cell-based qHTS assay (AID 1963590)
In short: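 HEK 293T CRE-bla, 2,000 cells/well, 18 h preincubation 37 C/5% CO2; cpds (DMSO) pinned, 3 h; LiveBLAzer B/G FRET substrate, 2 h RT.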

[13] = molecular target: Beta-2 adrenergic receptor (Homo sapiens) (UniProt P07550); experiment: Adrenergic beta2 receptor (ADRB2) small molecule antagonists, cell-based qHTS assay (AID 1963592); also: series mostly up to about 92 µM; nearly all actives have a fitted effect of over 50% in size
In short: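 Cells (CHO, stable ADRB2 overexpression) incubated 18-20hr at 37C; compounds added from DMSO; agonist mix (1nM isoproterenol, 100uM IBMX, 25uM Ro-20-1724) added; 0.5hr RT; d2-cAMP and anti-cAMP-cryptate added; 1hr RT; 665/615 nm read.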

[14] = molecular target: Beta-2 adrenergic receptor (Homo sapiens) (UniProt P07550); experiment: Adrenergic beta2 receptor (ADRB2) small molecule agonists, cell-based qHTS assay (AID 1963593);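 also: CHO cells stably overexpressing human ADRB2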
In short: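 CHO cells stably over-expressing ADRB2 were plated overnight at 37C, then dosed with compounds plus a stimulation mix containing 100uM IBMX and 25uM Ro-20-1724 for 0.5hr at room temperature. cAMP was measured by HTRF competition, 1hr.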

[15] = molecular target: D(2) dopamine receptor (Homo sapiens) (UniProt P14416); experiment: Dopamine D2 receptor (DRD2) small molecule agonists, cell-based qHTS assay (AID 1963594); also: nearly all actives have a fitted effect of over 35% in size
In short: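 HEK293 cells stably expressing human DRD2, pre-treated with PDE inhibitor Ro20-1724 (0.1 mM final) and compound 10 min at room temperature, then stimulated with NKH477 (200nM […]) for 30 min. cAMP read by HTRF (665/620 nm).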

[16] = molecular target: D(2) dopamine receptor (Homo sapiens) (UniProt P14416); experiment: Dopamine D2 receptor (DRD2) small molecule antagonists, cell-based qHTS assay (AID 1963595; active = well fitted inhibition curve with a large enough effect in the signal ratio in the repeat runs, with a control signal flat; the % refers to the signal ratio)
In short: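 HEK293 cells stably expressing DRD2, preincubated with 0.1 mM Ro20-1724 and compounds 10 min, were stimulated with 200 nM NKH477 plus 12 nM quinpirole for 30 min at room temperature; cAMP measured by HTRF (665/620 nm).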

[17] = molecular target: 5-hydroxytryptamine receptor 2A (Homo sapiens) (UniProt P28223); experiment: 5-hydroxytryptamine receptor 2A (HTR2A) small molecule antagonists, cell-based qHTS assay (AID 1963586); also: nearly all actives have a fitted effect of over 45% in size
In short: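 Antagonist-mode intracellular calcium assay: DOI (4 nM) added after 5 min compound pre-incubation at room temperature to dye-loaded HTR2A-CHO cells. Fluorescence followed for 3 min, sampled every second.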

[18] = molecular target: Muscarinic acetylcholine receptor M1 (Homo sapiens) (UniProt P11229); experiment: Cholinergic receptor muscarinic 1 (CHRM1) small molecule antagonists, cell-based qHTS assay (AID 1963588); also: nearly all actives have a fitted effect of over 40% in size
In short: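 CHRM1-CHO calcium-flux assay, antagonist mode. Cells were seeded 18 h, dye-loaded 1 h at 37 C and given compound for 5 min at RT, then acetylcholine was added at 50nM. FDSS fluorescence was read 3 min; 15 concentrations, three runs.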

[19] = molecular target: Muscarinic acetylcholine receptor M1 (Homo sapiens) (UniProt P11229); experiment: Cholinergic receptor muscarinic 1 (CHRM1) small molecule agonists, cell-based qHTS assay (AID 1963589); also: nearly all actives have a fitted effect of over 35% in size
In short: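 Human M1 in stable CHO line; 18 h plating, 1 h dye load 37 C; cpd added (agonist mode); Ca2+ fluorescence kinetic read, 1 s intervals; 15 conc, 3 runs.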

[20] = cAMP Responsive Elements (CRE) small molecule antagonists, cell-based qHTS assay (AID 1963591; active = well fitted inhibition curve with a large enough effect in the signal ratio in the repeat runs, not every such curve was filed as active; the % refers to the signal ratio)
In short: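 Beta-lactamase reporter read by FRET substrate (LiveBLAzer B/G) after 2 h at room temperature. CRE-bla HEK293T cells had received compound plus 0.25 uM (final) NKH477 for 3 h at 37 °C.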
% is scaled to controls: 0 for no effect and ±100 for the full control effect.

Chain of Gonadotropin-releasing hormone receptor (Homo sapiens) (P30968 whole entry, looked up): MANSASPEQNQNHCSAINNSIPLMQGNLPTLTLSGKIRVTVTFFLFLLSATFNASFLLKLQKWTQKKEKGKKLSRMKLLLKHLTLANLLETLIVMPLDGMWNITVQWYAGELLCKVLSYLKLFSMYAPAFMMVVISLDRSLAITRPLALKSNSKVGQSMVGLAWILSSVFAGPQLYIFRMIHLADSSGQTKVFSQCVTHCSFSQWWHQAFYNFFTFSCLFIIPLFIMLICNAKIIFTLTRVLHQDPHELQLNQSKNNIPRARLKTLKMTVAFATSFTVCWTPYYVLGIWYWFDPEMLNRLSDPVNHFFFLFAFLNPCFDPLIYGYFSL
Chain of 5-hydroxytryptamine receptor 2A (Homo sapiens) (P28223 whole entry, looked up): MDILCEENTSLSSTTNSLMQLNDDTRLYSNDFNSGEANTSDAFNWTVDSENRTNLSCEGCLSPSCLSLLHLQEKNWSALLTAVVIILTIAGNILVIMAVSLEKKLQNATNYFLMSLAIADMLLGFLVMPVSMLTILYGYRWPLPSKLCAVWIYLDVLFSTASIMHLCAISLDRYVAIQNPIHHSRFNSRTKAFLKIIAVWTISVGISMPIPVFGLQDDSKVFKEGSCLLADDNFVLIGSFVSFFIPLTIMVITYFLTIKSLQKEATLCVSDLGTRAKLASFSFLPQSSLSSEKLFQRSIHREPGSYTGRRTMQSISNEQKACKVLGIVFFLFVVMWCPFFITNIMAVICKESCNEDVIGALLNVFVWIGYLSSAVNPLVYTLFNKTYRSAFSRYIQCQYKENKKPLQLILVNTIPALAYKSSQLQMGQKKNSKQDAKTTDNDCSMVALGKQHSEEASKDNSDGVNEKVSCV
Chain of KiSS-1 receptor (Homo sapiens) (Q969F8 whole entry, looked up): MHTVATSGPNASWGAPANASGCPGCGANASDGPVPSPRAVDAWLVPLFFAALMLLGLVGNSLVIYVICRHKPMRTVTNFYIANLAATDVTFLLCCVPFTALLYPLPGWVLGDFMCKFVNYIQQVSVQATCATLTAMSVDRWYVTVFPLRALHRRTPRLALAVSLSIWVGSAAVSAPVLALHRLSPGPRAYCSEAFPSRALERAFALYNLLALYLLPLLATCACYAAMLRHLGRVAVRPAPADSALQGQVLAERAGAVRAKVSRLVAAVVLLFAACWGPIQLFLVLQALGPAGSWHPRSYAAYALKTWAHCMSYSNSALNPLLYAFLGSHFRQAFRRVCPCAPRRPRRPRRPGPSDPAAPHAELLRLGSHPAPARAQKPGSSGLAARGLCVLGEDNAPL
Chain of Beta-2 adrenergic receptor (Homo sapiens) (P07550 whole entry, looked up): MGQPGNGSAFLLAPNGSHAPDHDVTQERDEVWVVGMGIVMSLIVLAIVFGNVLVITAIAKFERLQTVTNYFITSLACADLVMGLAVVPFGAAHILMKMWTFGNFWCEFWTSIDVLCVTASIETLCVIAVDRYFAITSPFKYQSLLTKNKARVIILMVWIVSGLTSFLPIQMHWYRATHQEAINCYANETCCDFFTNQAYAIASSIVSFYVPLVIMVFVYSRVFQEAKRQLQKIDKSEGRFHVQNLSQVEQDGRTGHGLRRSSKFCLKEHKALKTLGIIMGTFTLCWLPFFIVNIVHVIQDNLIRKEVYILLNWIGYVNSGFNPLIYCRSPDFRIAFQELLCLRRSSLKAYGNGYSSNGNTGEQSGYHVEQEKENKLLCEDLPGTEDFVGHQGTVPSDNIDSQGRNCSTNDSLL
Chain of D(2) dopamine receptor (Homo sapiens) (P14416 whole entry, looked up): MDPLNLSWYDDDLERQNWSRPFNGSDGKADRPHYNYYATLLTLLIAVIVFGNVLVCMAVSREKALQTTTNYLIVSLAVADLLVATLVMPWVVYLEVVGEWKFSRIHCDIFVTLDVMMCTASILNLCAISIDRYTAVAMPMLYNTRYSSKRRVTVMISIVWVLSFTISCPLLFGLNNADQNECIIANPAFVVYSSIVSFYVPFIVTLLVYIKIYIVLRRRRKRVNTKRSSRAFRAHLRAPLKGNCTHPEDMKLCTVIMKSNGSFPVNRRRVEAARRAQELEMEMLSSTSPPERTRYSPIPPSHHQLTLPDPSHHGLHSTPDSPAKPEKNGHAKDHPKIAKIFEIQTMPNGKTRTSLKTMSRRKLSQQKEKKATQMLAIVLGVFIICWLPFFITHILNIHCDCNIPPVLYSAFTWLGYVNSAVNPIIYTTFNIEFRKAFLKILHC
Chain of Muscarinic acetylcholine receptor M1 (Homo sapiens) (P11229 whole entry, looked up): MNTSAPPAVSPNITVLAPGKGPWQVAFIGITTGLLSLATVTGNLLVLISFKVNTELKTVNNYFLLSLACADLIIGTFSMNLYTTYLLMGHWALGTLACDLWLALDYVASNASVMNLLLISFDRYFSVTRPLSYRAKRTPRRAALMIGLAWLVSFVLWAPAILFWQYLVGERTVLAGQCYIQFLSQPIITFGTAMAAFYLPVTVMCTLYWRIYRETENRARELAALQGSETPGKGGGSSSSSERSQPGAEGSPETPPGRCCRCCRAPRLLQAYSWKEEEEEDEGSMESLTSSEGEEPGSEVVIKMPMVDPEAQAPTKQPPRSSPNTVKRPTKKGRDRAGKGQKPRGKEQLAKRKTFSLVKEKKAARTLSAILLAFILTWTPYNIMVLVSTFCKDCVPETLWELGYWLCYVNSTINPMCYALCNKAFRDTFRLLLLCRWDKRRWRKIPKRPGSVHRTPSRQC

CCOc1ncc(F)c(=O)[nH]1
inactive: Potency [1] | Potency [2] | Potency [3] | Potency [4] | Potency [5] | Potency [6] | Potency [7] | Potency [8] | Potency [9] | Potency [10] | Potency [11] | Potency [12] | Potency [13] | Potency [14] | Potency [15] | Potency [16]

O=[N+]([O-])c1ccccc1Nc1ccccc1
inactive: Potency [1] | Potency [2] | Potency [4] | Potency [5] | Potency [6] | Potency [7] | Potency [8] | Potency [9] | Potency [17] | Potency [18] | Potency [19] | Potency [12] | Potency [13] | Potency [16]

CC(=O)C1(C)CC2=C(CCCC2(C)C)CC1C (centres undefined)
inactive: Potency [1] | Potency [2] | Potency [3] | Potency [5] | Potency [6] | Potency [7] | Potency [9] | Potency [10] | Potency [17] | Potency [11] | Potency [18] | Potency [19] | Potency [12] | Potency [20] | Potency [13] | Potency [14] | Potency [15] | Potency [16]

CCCCC(CC)COCCO (centres undefined)
inactive: Potency [1] | Potency [3] | Potency [4] | Potency [5] | Potency [6] | Potency [7] | Potency [8] | Potency [9] | Potency [10] | Potency [17] | Potency [11] | Potency [18] | Potency [19] | Potency [12] | Potency [20] | Potency [14] | Potency [15] | Potency [16]

CC(COCCO)OCCO (centres undefined)
inactive: Potency [1] | Potency [3] | Potency [4] | Potency [5] | Potency [7] | Potency [8] | Potency [9] | Potency [10] | Potency [17] | Potency [11] | Potency [18] | Potency [19] | Potency [12] | Potency [20] | Potency [13] | Potency [16]

c1ccc2ncccc2c1
inactive: Potency [1] | Potency [2] | Potency [4] | Potency [6] | Potency [7] | Potency [9] | Potency [10] | Potency [11] | Potency [18] | Potency [19] | Potency [12] | Potency [20] | Potency [13] | Potency [15] | Potency [16]

C/C(Cl)=C/CCl
inactive: Potency [1] | Potency [3] | Potency [4] | Potency [5] | Potency [6] | Potency [7] | Potency [8] | Potency [9] | Potency [10] | Potency [18] | Potency [19] | Potency [12] | Potency [20] | Potency [13] | Potency [16]

CCCCCC/C(C=O)=C\c1ccccc1
inactive: Potency [2] | Potency [3] | Potency [4] | Potency [7] | Potency [8] | Potency [9] | Potency [17] | Potency [11] | Potency [18] | Potency [19] | Potency [12] | Potency [20] | Potency [13] | Potency [14] | Potency [15] | Potency [16]

Cc1cc(C)c(N)c(Cl)c1
inactive: Potency [1] | Potency [3] | Potency [4] | Potency [5] | Potency [6] | Potency [7] | Potency [8] | Potency [9] | Potency [10] | Potency [17] | Potency [11] | Potency [19] | Potency [12] | Potency [15] | Potency [16]

OCCOCCN1CCN(C2=Nc3ccccc3Sc3ccccc32)CC1
inactive: Potency [2] | Potency [3] | Potency [4] | Potency [5] | Potency [6] | Potency [7] | Potency [8] | Potency [9] | Potency [10] | Potency [13] | Potency [14] | Potency [15]

NCCNCCNCCN
inactive: Potency [2] | Potency [3] | Potency [4] | Potency [5] | Potency [6] | Potency [7] | Potency [8] | Potency [9] | Potency [10] | Potency [17] | Potency [11] | Potency [18] | Potency [19] | Potency [12] | Potency [20] | Potency [13] | Potency [14] | Potency [16]

COC(=O)/C=C(/C)N
inactive: Potency [1] | Potency [3] | Potency [5] | Potency [6] | Potency [7] | Potency [8] | Potency [9] | Potency [10] | Potency [17] | Potency [11] | Potency [18] | Potency [19] | Potency [12] | Potency [20] | Potency [13] | Potency [14] | Potency [15]

C=CCCCCCCCCCCC
inactive: activity, positive = activation [1] -0.901% [at 8.39 µM] | activity change [2] -0.462% [at 5.22 µM, hits give high values] | activation [4] -0.84% [at 5.23 µM] | activation [5] 1.56% [at 5.99 µM] | activation [6] -3.89% [at 5.99 µM] | activity change, negative = cytotoxicity [8] -1.27% [at 5.99 µM] | activity change, negative = cytotoxicity [9] 18.8% [at 5.99 µM] | activation [10] 0.37% [at 5.99 µM] | activity, negative = inhibition [17] 4.71% [at 5.62 µM] | activation [11] 0.539% [at 7.02 µM] | activity, negative = inhibition [18] -16.9% [at 5.58 µM] | activation [19] -0.585% [at 6.97 µM] | activation [12] -0.0768% [at 8.39 µM] | activity change, negative = inhibition [20] -0.765% [at 8.39 µM] | activity change, negative = inhibition [13] -1.18% [at 8.39 µM] | activation [14] -13.4% [at 8.39 µM] | activation [15] -0.7% [at 8.39 µM] | activity change, negative = inhibition [16] -0.184% [at 8.38 µM]

O=C(CCS)OCC(COC(=O)CCS)(COC(=O)CCS)COC(=O)CCS
inactive: Potency [2] | Potency [3] | Potency [4] | Potency [5] | Potency [6] | Potency [7] | Potency [8] | Potency [9] | Potency [10] | Potency [17] | Potency [11] | Potency [19] | Potency [12] | Potency [20] | Potency [13] | Potency [15]

CC(C)OC(=O)C(O)(CC(=O)O)CC(=O)O
inactive: Potency [1] | Potency [3] | Potency [4] | Potency [5] | Potency [7] | Potency [9] | Potency [10] | Potency [17] | Potency [11] | Potency [19] | Potency [12] | Potency [20] | Potency [13] | Potency [15] | Potency [16]
